High-throughput results as filed in PubChem BioAssay.
This is a sample that favours compounds with a hit; in the whole collection about 3.4% have one here.
TEAD-YAP block = TEAD-YAP interaction inhibition. AID 1259422. 640,000 tested, 1.4% active. inhibition, % at 9.12 µM. HEK-TIYL cells, TEAD-Gal4/YAP UAS-luciferase luminescence; in the data active = inhibition above about 32%
GPR151 activ = activates the human receptor GPR151; Q8TDV0; PathHunter beta-arrestin GPR151 cells, luminescence; activation, % at 11.2 µM; 650,000 tested, 1% active; AID 1508602; in the data active = activation above about 4.9%
FBW7 act = human FBW7 E3 ligase activation, primary screen; AlphaScreen FBW7–phospho-cyclin E peptide binding, activator screen; 650,000 tested, 0.13% active; normalized activity (activation), % at 26.1 µM; in the data active = normalized activity above about 1.9%;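 note: purified mutant Fbw7 with reduced substrate affinity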
MITF inh = blocks human microphthalmia-associated transcription factor | O75030 | AlphaScreen MITF homodimerization, bead proximity signal | inhibition, % at 2.6 µM | 650,000 tested, 0.91% active | AID 1259374; in the data active = inhibition above about 50%
Hits are given with their value; i = inactive.

SMILES	TEAD-YAP block	GPR151 activ	FBW7 act	MITF inh
N#C/C(=C(/O)COC(=O)c1ccc(N2CCCC2)c([N+](=O)[O-])c1)c1nc2ccccc2[nH]1	i	i	i	i
c1cnc(Nc2nc(Nc3ccc4c(c3)OCO4)c3ncn(C4CCCCC4)c3n2)cn1	i	i	i	i
Cc1ccc(/C=C2/SC(=S)N(C(CCC(=O)O)C(=O)O)C2=O)o1 (centres undefined)	i	i	i	55
CC(Sc1nnc(-c2ccc3c(c2)OCO3)o1)C(N)=O (centres undefined)	37	i	i	i
CCN(C(=O)c1cccc([N+](=O)[O-])c1)c1cccc2ccccc12	i	i	i	i
CC(C)n1cnc2c(NCc3nc4ccccc4[nH]3)nc(N3CCC(N4CCOCC4)CC3)nc21	63	i	i	i
Oc1ccccc1-c1nnc2n1N=C(c1ccc(F)cc1)CS2	i	i	i	i
Fc1ccc2nc(Nc3nc(-c4ccccn4)cs3)sc2c1	52	i	i	i
CC(C)(C)n1ncc2c(=O)n(CC(=O)OCc3ccccc3)cnc21	82	i	i	i
Cc1c(C(=O)NCc2c(F)cccc2F)c(=O)oc2ccccc12	i	i	i	i
CN(C)CCn1c2ccccc2n2cc(-c3ccc(-c4ccccc4)cc3)nc12	i	i	i	i
COc1ccccc1/C=C(\NC(=O)c1ccccc1)C(=O)Nc1cccc(O)c1	40	i	i	i
O=C(Cn1ncc2c1-c1ccccc1OC2)Nc1cc(-c2cccc(Cl)c2)no1	i	i	i	i
Cc1ccc(-c2[nH]ncc2CN(C)Cc2nc(-c3cccnc3)no2)cc1C	i	i	i	i
Cc1ccc(-c2c(NC3CCCC3)c(=O)c2=O)cc1C	32.2	i	i	i
N#Cc1c(N)nc(SCC(=O)O)c(C#N)c1-c1ccc(O)cc1	i	i	i	i
Oc1ccc(C2CC(c3c(O)ccc4ccccc34)=NN2)cc1 (centres undefined)	88	i	i	i
CN(C)CCSc1cc(-c2cn[nH]c2)ccc1NC(=O)NCc1ccccc1	i	i	i	i
Nn1c(SCC(=O)N2CCCCCC2)nnc1-c1ccccc1	i	i	i	i
O=C(COc1ccc(Br)cc1Cl)NC(=S)Nc1ccccn1	46	i	i	i
NC(=O)c1cnc(-c2ccc(N3CCOCC3)nc2)s1	63.4	i	i	i
O=C(Cc1nnc(NC(=O)c2ccccc2)s1)N/N=C\c1ccc(O)cc1	i	i	i	i
CS(=O)(=O)c1ccccc1C(=O)NN1C(=O)c2cccc3cccc(c23)C1=O	i	i	i	i
OCCCNc1cc(-c2ccccn2)nc(-c2ccccc2)n1	i	i	i	i
CC(=O)NC1=NN(C(C)=O)C(C)(c2cccc(OC(=O)c3ccccc3)c2)S1 (centres undefined)	61	i	i	i
SMILES	TEAD-YAP block	GPR151 activ	FBW7 act	MITF inh
O=C(Nc1ccc(Nc2cc(-n3ccnc3)ncn2)cc1)c1ccccc1Cl	40.6	i	i	i
COCCN1C(C)=CC(=C2C(=O)NC(=S)NC2=O)C=C1C(F)(F)F	45	i	i	i
CCN1C(=O)C(=Cc2ccc(N3CCCCC3)cc2)C(=O)N(CC)C1=S	i	i	i	i
Cc1cccc2c1[nH]c1nc(N/N=C\c3c[nH]c4ccccc34)nnc12	43.7	i	i	i
CCOC(=O)N1CCN(C(=O)CN2Cc3ccccc3OC(c3ccccc3F)C2)CC1 (centres undefined)	i	i	i	i
Cc1ccc(S(=O)(=O)N2CCc3ccccc3C2)s1	i	i	i	i
COc1ccc(Cl)cc1C(=O)On1c(-c2ccc(Br)cc2)nc2ccccc2c1=O	i	i	3.2	i
COc1ccc2c(c1)CC(c1nc3cc(-c4ccnc5[nH]ccc45)c(F)cc3[nH]1)CO2 (centres undefined)	50	i	i	i
O=C(NCC1CCCO1)C(=O)Nc1ccc(Cl)cc1 (centres undefined)	i	i	i	i
Cc1cccc(Cn2ccn(-c3cccc(Cl)c3)c(=O)c2=O)c1	51.5	i	i	i
Cc1ccc(-n2c(-c3ccccc3)c[n+]3c2CCCCC3)cc1	59	i	i	i
COc1cccc(Cn2c(-c3nonc3N)nc3ccccc32)c1	38	i	i	i
O=C(CCl)N(Cc1ccccc1)C1CCS(=O)(=O)C1 (centres undefined)	55.9	i	i	i
O=C(Cc1cccs1)NNC(=O)c1ccccc1Br	i	i	i	i
CC(=O)c1ccc(S(=O)(=O)NCCC(C)C)cc1	i	i	i	i
CC(=O)Nc1cc(OC(C)=O)c2nonc2c1OC(C)=O	98.8	i	i	i
O=C(CSc1nc2[nH]ncc2c(=O)n1-c1ccccc1)Nc1ccc(F)c(F)c1	60.9	i	i	i
O=C(CSc1cc(N2CCCC2)ncn1)c1ccccc1	76	i	i	i
